Results: publication PMC5349851, “Combinatorial bZIP dimers display complex DNA-binding specificity landscapes”

Tests used:
Test in all cases: SELEX-seq (CSI, HT-SELEX, round 3); SELEX-seq: 1x PBS (10 mM phosphate, 137 mM NaCl, 2.7 mM KCl) pH 7.6, 2.5 mM DTT, 50 ng/ul poly dI-dC, 0.1% BSA, 50 nM biotinylated bZIP (1:3 with partner for heterodimers), 100 nM library, room temperature, 1 h, 3 rounds; high values mean tight binding
Settings in all cases: protein: recombinant;recombinant; copies: 1;1; dsDNA, one strand shown
FOS;ATF2 = FOS;ATF2 (Homo sapiens;Homo sapiens, UniProt P01100;P15336 128-201;343-417, |)
FOS;ATF2, sequence (P01100 other isoform, or with tags, fused parts or gaps |, chain 1 of 2): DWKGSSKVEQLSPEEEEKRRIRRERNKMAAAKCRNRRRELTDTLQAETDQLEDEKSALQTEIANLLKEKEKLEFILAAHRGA
FOS;ATF2, sequence (P15336 other isoform, or with tags, fused parts or gaps |, chain 2 of 2): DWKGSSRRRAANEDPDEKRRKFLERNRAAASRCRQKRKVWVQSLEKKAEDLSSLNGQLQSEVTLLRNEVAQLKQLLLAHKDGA

FOS;DBP = FOS;DBP (Homo sapiens;Homo sapiens, UniProt P01100;Q10586 128-201;246-324, |)
FOS;DBP, sequence (P01100 other isoform, or with tags, fused parts or gaps |): as the sequence (P01100 other isoform, or with tags, fused parts or gaps |, chain 1 of 2) above

ATF5;CEBPG = target: T1, ATF5;CEBPG (Homo sapiens;Homo sapiens, UniProt Q9Y2D1;P53567 199-275;52-130, |)
T1 sequence 1: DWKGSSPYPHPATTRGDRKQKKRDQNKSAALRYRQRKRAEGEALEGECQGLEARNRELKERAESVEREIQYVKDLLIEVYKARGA
T1 sequence 2: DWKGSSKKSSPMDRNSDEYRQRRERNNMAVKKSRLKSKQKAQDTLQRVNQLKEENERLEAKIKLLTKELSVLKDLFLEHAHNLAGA

ATF5;CEBPA = ATF5;CEBPA (Homo sapiens;Homo sapiens, UniProt Q9Y2D1;P49715 199-275;273-345, |)
ATF5;JUN = ATF5;JUN (Homo sapiens;Homo sapiens, UniProt Q9Y2D1;P05412 199-275;243-316, |)
ATF5;JUN, sequence (P05412 other isoform, or with tags, fused parts or gaps |): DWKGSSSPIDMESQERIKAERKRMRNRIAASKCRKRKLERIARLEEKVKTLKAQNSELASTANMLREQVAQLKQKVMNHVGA

ATF5;BATF3 = target: T2, ATF5;BATF3 (Homo sapiens;Homo sapiens, UniProt Q9Y2D1;Q9NR55 199-275;26-99, |)
T2 sequence 1: T1 sequence 1
T2 sequence 2: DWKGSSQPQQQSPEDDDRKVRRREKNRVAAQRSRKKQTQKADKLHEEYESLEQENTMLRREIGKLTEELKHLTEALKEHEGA

DDIT3;CEBPG = DDIT3;CEBPG (Homo sapiens;Homo sapiens, UniProt P35638;P53567 88-169;52-130, |)
DDIT3;CEBPG, sequence (P35638 other isoform, or with tags, fused parts or gaps |): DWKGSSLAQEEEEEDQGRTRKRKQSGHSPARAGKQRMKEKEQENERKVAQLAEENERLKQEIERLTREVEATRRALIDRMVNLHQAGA

MAFB;ATF4 = MAFB;ATF4 (Homo sapiens;Homo sapiens, UniProt Q9Y5Q3;P18848 212-305;269-346, |)
MAFB;ATF4, sequence (Q9Y5Q3 other isoform, or with tags, fused parts or gaps |, chain 1 of 2): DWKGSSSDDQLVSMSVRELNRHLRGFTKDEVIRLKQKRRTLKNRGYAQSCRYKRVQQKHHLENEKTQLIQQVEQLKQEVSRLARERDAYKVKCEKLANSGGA
MAFB;ATF4, sequence (P18848 other isoform, or with tags, fused parts or gaps |, chain 2 of 2): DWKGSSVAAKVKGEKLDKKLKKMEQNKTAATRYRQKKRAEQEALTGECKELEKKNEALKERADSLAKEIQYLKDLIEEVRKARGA

BATF2;ATF3 = target: T3, BATF2;ATF3 (Homo sapiens;Homo sapiens, UniProt Q8N1L9;P18847 8-85;77-150, |)
T3 sequence 1: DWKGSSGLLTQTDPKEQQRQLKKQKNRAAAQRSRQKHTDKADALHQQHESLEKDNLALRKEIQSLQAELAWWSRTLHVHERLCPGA
T3 sequence 2: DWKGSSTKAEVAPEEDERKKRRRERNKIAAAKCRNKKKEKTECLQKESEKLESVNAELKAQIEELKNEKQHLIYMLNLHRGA

BATF2;JUN = BATF2;JUN (Homo sapiens;Homo sapiens, UniProt Q8N1L9;P05412 8-85;243-316, |)
BATF2;JUN, sequence (P05412 other isoform, or with tags, fused parts or gaps |): as the sequence (P05412 other isoform, or with tags, fused parts or gaps |) above

BATF2;ATF4 = BATF2;ATF4 (Homo sapiens;Homo sapiens, UniProt Q8N1L9;P18848 8-85;269-346, |)
BATF2;ATF4, sequence (P18848 other isoform, or with tags, fused parts or gaps |, chain 2 of 2, one chain of several): as the sequence (P18848 other isoform, or with tags, fused parts or gaps |, chain 2 of 2) above

BATF3;NFIL3 = target: T4, BATF3;NFIL3 (Homo sapiens;Homo sapiens, UniProt Q9NR55;Q16649 26-99;64-134, |)
T4 sequence 1: T2 sequence 2
T4 sequence 2: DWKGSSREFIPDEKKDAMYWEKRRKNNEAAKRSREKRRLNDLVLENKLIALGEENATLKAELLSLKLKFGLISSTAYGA

CEBPE;CEBPE = target: T5, CEBPE;CEBPE (Homo sapiens;Homo sapiens, UniProt Q15744;Q15744 195-267;195-267, |)
T5 sequence 1: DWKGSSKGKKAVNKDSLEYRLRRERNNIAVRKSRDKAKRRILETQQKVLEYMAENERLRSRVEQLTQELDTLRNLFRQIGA
T5 sequence 2: T5 sequence 1

JUNB;CEBPE = target: T6, JUNB;CEBPE (Homo sapiens;Homo sapiens, UniProt P17275;Q15744 259-332;195-267, |)
T6 sequence 1: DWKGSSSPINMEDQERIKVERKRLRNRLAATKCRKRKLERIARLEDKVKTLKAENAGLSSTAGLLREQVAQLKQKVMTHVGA
T6 sequence 2: T5 sequence 1

JUNB;BATF = target: T7, JUNB;BATF (Homo sapiens;Homo sapiens, UniProt P17275;Q16520 259-332;17-90, |)
T7 sequence 1: T6 sequence 1
T7 sequence 2: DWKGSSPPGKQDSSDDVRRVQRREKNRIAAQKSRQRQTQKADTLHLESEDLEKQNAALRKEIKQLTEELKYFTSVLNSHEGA

JUNB;FOSL1 = target: T8, JUNB;FOSL1 (Homo sapiens;Homo sapiens, UniProt P17275;P15407 259-332;96-169, |)
T8 sequence 1: T6 sequence 1
T8 sequence 2: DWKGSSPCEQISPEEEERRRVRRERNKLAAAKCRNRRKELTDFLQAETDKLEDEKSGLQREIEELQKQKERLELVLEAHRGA

JUNB;FOS = JUNB;FOS (Homo sapiens;Homo sapiens, UniProt P17275;P01100 259-332;128-201, |)
JUNB;FOS, sequence (P01100 other isoform, or with tags, fused parts or gaps |): as the sequence (P01100 other isoform, or with tags, fused parts or gaps |, chain 1 of 2) above

JUNB;NFE2 = target: T9, JUNB;NFE2 (Homo sapiens;Homo sapiens, UniProt P17275;Q16621 259-332;221-337, |)
T9 sequence 1: T6 sequence 1
T9 sequence 2: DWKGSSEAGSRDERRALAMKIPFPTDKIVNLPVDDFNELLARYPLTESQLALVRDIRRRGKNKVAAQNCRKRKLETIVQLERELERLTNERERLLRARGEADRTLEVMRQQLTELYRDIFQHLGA

JUNB;NFE2L1 = JUNB;NFE2L1 (Homo sapiens;Homo sapiens, UniProt P17275;Q14494 259-332;609-725, |)
JUNB;NFE2L1, sequence (Q14494 other isoform, or with tags, fused parts or gaps |): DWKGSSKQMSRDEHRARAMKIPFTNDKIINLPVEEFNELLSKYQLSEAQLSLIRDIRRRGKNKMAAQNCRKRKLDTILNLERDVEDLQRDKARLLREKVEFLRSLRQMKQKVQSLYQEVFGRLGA

JUNB;HLF = target: T10, JUNB;HLF (Homo sapiens;Homo sapiens, UniProt P17275;Q16534 259-332;216-293, |)
T10 sequence 1: T6 sequence 1
T10 sequence 2: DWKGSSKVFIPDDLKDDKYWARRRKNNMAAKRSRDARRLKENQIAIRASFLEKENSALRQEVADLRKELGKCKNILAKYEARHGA

Row | Sequence | binding signal (FOS;ATF2) | binding signal (FOS;DBP) | binding signal (ATF5;CEBPG) | binding signal (ATF5;CEBPA) | binding signal (ATF5;JUN) | binding signal (ATF5;BATF3) | binding signal (DDIT3;CEBPG) | binding signal (MAFB;ATF4) | binding signal (BATF2;ATF3) | binding signal (BATF2;JUN) | binding signal (BATF2;ATF4) | binding signal (BATF3;NFIL3) | binding signal (CEBPE;CEBPE) | binding signal (JUNB;CEBPE) | binding signal (JUNB;BATF) | binding signal (JUNB;FOSL1) | binding signal (JUNB;FOS) | binding signal (JUNB;NFE2) | binding signal (JUNB;NFE2L1) | binding signal (JUNB;HLF)
1 | ATGACGCAAT | 0.00209 relative CSI intensity (max = 1) | 0.194 relative CSI intensity (max = 1) | 0.902 relative CSI intensity (max = 1) | 0.864 relative CSI intensity (max = 1) | 0.0554 relative CSI intensity (max = 1) | 0.00351 relative CSI intensity (max = 1) | 0.339 relative CSI intensity (max = 1) | 0.0526 relative CSI intensity (max = 1) | 0.00454 relative CSI intensity (max = 1) | 0.0567 relative CSI intensity (max = 1) | 0.0339 relative CSI intensity (max = 1) | 0.0474 relative CSI intensity (max = 1) | 0.259 relative CSI intensity (max = 1) | 0.333 relative CSI intensity (max = 1) | 0.00832 relative CSI intensity (max = 1) | 0.00312 relative CSI intensity (max = 1) | 0.00347 relative CSI intensity (max = 1) | 0.344 relative CSI intensity (max = 1) | 0.169 relative CSI intensity (max = 1) | 0.176 relative CSI intensity (max = 1)
2 | CCTGACGTCA | 0.00727 relative CSI intensity (max = 1) | 0.057 relative CSI intensity (max = 1) | 0.072 relative CSI intensity (max = 1) | 0.0673 relative CSI intensity (max = 1) | 0.288 relative CSI intensity (max = 1) | 0.0107 relative CSI intensity (max = 1) | 0.0315 relative CSI intensity (max = 1) | 0.182 relative CSI intensity (max = 1) | 0.00318 relative CSI intensity (max = 1) | 0.0191 relative CSI intensity (max = 1) | 0.0186 relative CSI intensity (max = 1) | 0.00724 relative CSI intensity (max = 1) | 0.00701 relative CSI intensity (max = 1) | 0.00962 relative CSI intensity (max = 1) | 0.0101 relative CSI intensity (max = 1) | 0.00464 relative CSI intensity (max = 1) | 0.00331 relative CSI intensity (max = 1) | 0.0277 relative CSI intensity (max = 1) | 0.0112 relative CSI intensity (max = 1) | 0.00417 relative CSI intensity (max = 1)
3 | ATGACGTCAT | 1 relative CSI intensity (max = 1) | 0.887 relative CSI intensity (max = 1) | 0.529 relative CSI intensity (max = 1) | 0.516 relative CSI intensity (max = 1) | 0.742 relative CSI intensity (max = 1) | 0.681 relative CSI intensity (max = 1) | 1 relative CSI intensity (max = 1) | 0.336 relative CSI intensity (max = 1) | 0.0121 relative CSI intensity (max = 1) | 0.299 relative CSI intensity (max = 1) | 0.216 relative CSI intensity (max = 1) | 0.218 relative CSI intensity (max = 1) | 0.0521 relative CSI intensity (max = 1) | 0.104 relative CSI intensity (max = 1) | 0.784 relative CSI intensity (max = 1) | 0.3 relative CSI intensity (max = 1) | 0.188 relative CSI intensity (max = 1) | 1 relative CSI intensity (max = 1) | 1 relative CSI intensity (max = 1) | 1 relative CSI intensity (max = 1)
4 | ATGACGTAAT | 0.133 relative CSI intensity (max = 1) | 0.614 relative CSI intensity (max = 1) | 0.502 relative CSI intensity (max = 1) | 0.488 relative CSI intensity (max = 1) | 0.289 relative CSI intensity (max = 1) | 0.0199 relative CSI intensity (max = 1) | 0.437 relative CSI intensity (max = 1) | 0.108 relative CSI intensity (max = 1) | 0.00842 relative CSI intensity (max = 1) | 0.116 relative CSI intensity (max = 1) | 0.119 relative CSI intensity (max = 1) | 0.178 relative CSI intensity (max = 1) | 0.0888 relative CSI intensity (max = 1) | 0.0862 relative CSI intensity (max = 1) | 0.0325 relative CSI intensity (max = 1) | 0.017 relative CSI intensity (max = 1) | 0.00946 relative CSI intensity (max = 1) | 0.12 relative CSI intensity (max = 1) | 0.116 relative CSI intensity (max = 1) | 0.537 relative CSI intensity (max = 1)
5 | ATGACGGAAT | – | 0.0179 relative CSI intensity (max = 1) | 0.0428 relative CSI intensity (max = 1) | 0.0438 relative CSI intensity (max = 1) | – | – | 0.0328 relative CSI intensity (max = 1) | 0.014 relative CSI intensity (max = 1) | – | 0.00635 relative CSI intensity (max = 1) | – | 0.0076 relative CSI intensity (max = 1) | 0.00629 relative CSI intensity (max = 1) | 0.00513 relative CSI intensity (max = 1) | 0.002 relative CSI intensity (max = 1) | – | – | 0.0241 relative CSI intensity (max = 1) | 0.0118 relative CSI intensity (max = 1) | 0.00331 relative CSI intensity (max = 1)
6 | ATGATGCAAT | – | 0.0452 relative CSI intensity (max = 1) | 0.687 relative CSI intensity (max = 1) | 0.756 relative CSI intensity (max = 1) | 0.0503 relative CSI intensity (max = 1) | 0.00117 relative CSI intensity (max = 1) | 0.574 relative CSI intensity (max = 1) | 0.0202 relative CSI intensity (max = 1) | 0.003 relative CSI intensity (max = 1) | 0.00706 relative CSI intensity (max = 1) | 0.0322 relative CSI intensity (max = 1) | 0.0307 relative CSI intensity (max = 1) | 0.139 relative CSI intensity (max = 1) | 0.314 relative CSI intensity (max = 1) | – | – | – | 0.116 relative CSI intensity (max = 1) | 0.0453 relative CSI intensity (max = 1) | –
